Here are results for six molecules from PubChem BioAssay (Tox21).

Assay [1] has as its target Luciferin 4-monooxygenase (Photinus pyralis) (UniProt P08659). In words: qHTS assay to identify small molecule inhibitors of firefly luciferase (AID 1224835). Also: nearly all actives have a fitted effect of over 25% in size. Also: potency is read from the fitted curve at half-maximal effect. An outline of the steps: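 Inhibition of purified Photinus luciferase is measured by luminescence. Substrate levels (D-luciferin, ATP) sit at their KM values. Each compound is tested in a concentration series.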
A general note: In qHTS, concentration-response curves come from the screen itself.

A short description of assay [2]: qHTS assay to identify small molecule agonists of the constitutive androstane receptor (CAR) signaling pathway - cell viability counter screen (AID 1224836). Also: nearly all actives have a fitted effect of over 45% in size. In a few lines:
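Viability read-out: CellTiter-Fluor fluorescence after 23 h compound exposure at 37 C/5% CO2 in double-stable HepG2-CYP2B6-hCAR cells, with PK11195 present at 0.75 uM final; compounds tested in 15-point titration.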

Assay [3] in a line: qHTS assay to identify small molecule antagonists of the constitutive androstane receptor (CAR) signaling pathway - cell viability counter screen (AID 1224837). Also: nearly all actives have a fitted effect of over 45% in size. In a few lines:
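Using CellTiter-Fluor, viability is scored in HepG2 cells stably carrying hCAR and a 2.2kb CYP2B6 reporter after 23 hr compound exposure across 15 concentrations, with CITCO present at 50 nM.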

The target in assay [4] is Nuclear receptor subfamily 1 group I member 3 (Homo sapiens) (UniProt Q14994). The assay is described as follows: qHTS assay to identify small molecule antagonists of the constitutive androstane receptor (CAR) signaling pathway (AID 1224838).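 Also: HepG2 cells stably expressing hCAR with CYP2B6 luciferase reporter stimulated by CITCO; nearly all actives have a fitted effect of over 40% in size.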 In a few lines: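 Reporter luminescence was quantified after 24 h exposure of hCAR/CYP2B6-2.2kb double-stable HepG2 cells to compounds at 15 concentrations in the presence of 50 nM CITCO final.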
Nuclear receptor subfamily 1 group I member 3 (Homo sapiens), sequence (Q14994 whole entry, looked up): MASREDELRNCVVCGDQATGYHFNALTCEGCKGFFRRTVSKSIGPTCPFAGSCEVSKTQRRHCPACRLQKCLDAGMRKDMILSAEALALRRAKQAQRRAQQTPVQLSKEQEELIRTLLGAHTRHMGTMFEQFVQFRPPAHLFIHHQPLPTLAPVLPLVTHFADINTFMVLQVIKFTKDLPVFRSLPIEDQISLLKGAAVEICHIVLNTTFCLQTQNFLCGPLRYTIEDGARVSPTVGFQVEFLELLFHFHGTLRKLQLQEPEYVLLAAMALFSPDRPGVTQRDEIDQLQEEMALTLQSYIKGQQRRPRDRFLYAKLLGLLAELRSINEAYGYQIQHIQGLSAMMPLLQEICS

Assay [5] shares this target. In words: qHTS assay to identify small molecule agonists of the constitutive androstane receptor (CAR) signaling pathway (AID 1224839). Also: nearly all actives have a fitted effect of over 15% in size. Also: potency is read from the fitted curve at half-maximal effect.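 As to activation: HepG2 cells stably carrying human CAR and a CYP2B6 luciferase reporter.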 An outline of the steps:
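Luminescence read-out (ONE-Glo, 30 min, room temperature) from double-stable HepG2-CYP2B6-hCAR cells exposed 24 h to 15-point compound series in presence of 0.75 uM PK11195 final.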

Assay [6] is described as follows: qHTS assay to identify small molecule antagonists of the estrogen related receptor signaling pathway with the pleiotropic PPARgamma coactivator (PGC) from Tox21 10K library - cell viability counter screen (AID 1224840; active = well fitted cell-killing curve with a large enough effect in the repeat runs, not every such curve was filed as active; also: nearly all actives have a fitted effect of over 40% in size). In a few lines: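 Here the PGC/ERR cells serve as a cytotoxicity control: they are exposed to compounds for 17.5 hours at 37 C, and live-cell signal is quantified using CellTiter-Fluor fluorescence.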

Assay [7] can be described thus: qHTS assay to identify small molecule antagonists of the estrogen related receptor signaling pathway with the pleiotropic PPARgamma coactivator (PGC) from Tox21 10K library (AID 1224841; call rule not given here; also: actives are mostly falling curves and most rising ones were filed inactive; nearly all actives have a fitted effect of over 50% in size; also: potency is read from the fitted curve at half-maximal effect). In a few lines: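 Each well held 2,000 PGC/ERR cells, pre-incubated six hours (37 C, 5% CO2). Test substances in DMSO were added by pin tool and left for 18 h at 37 C before luciferase detection by One-Glo.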

A short description of assay [8]: qHTS assay to identify small molecule agonists of the estrogen related receptor signaling pathway with the pleiotropic PPARgamma coactivator (PGC) from Tox21 10K library (AID 1224842). Also: nearly all actives have a fitted effect of over 15% in size. Also: potency is read from the fitted curve at half-maximal effect. In a few lines:
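Luminescence from One-Glo (30 min, room temperature) measured after PGC/ERR cells had 18 h at 37 C with pinned compound (23 nL in DMSO). Cells had been seeded at 2,000 per well and pre-incubated 6 h.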

Assay [9] has as its target Thyrotropin receptor (Homo sapiens) (UniProt P16473). The assay is described as follows: qHTS assay to identify small molecule agonists of the thyroid stimulating hormone receptor (TSHR) signaling pathway (AID 1224843; calls by dose curve; also: nearly all actives have a fitted effect of over 45% in size). An outline of the steps:
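HEK293 cells stably bearing the thyrotropin receptor were plated at 800 cells/well and challenged with compound (30 min, RT). Accumulated cAMP was quantified via cAMP-d2 competing for cryptate-tagged antibody.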

The nature of assay [10]: qHTS assay to identify small molecule agonists of the hypoxia (HIF-1) signaling pathway - cell viability counter screen (AID 1224844; calls by dose curve; also: nearly all actives have a fitted effect of over 50% in size). An outline of the steps:
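Multiplexed with the HRE beta-lactamase assay, this viability read used CellTiter-Glo luminescence (30 min, RT) on HRE-bla ME-180 cells treated 17 hrs with compounds in 0.5% dialyzed FBS medium.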

The nature of assay [11]: qHTS assay to identify small molecule agonists of the hypoxia (HIF-1) signaling pathway (AID 1224846; active = well fitted activation curve with a large enough effect in the signal ratio in the repeat runs, not every such curve was filed as active; the % refers to the signal ratio). In a few lines:
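Hypoxia-pathway activation was scored as increased beta-lactamase from an HRE-controlled reporter in ME-180 cells; plated at 2,000 cells per well with 0.5% dialyzed FBS, they were exposed 17 hrs to compounds and then given CCF4-AM.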

Assay [12] can be described thus: qHTS assay to identify small molecule agonists of H2AX - cell viability counter screen (AID 1224847; calls by dose curve; also: nearly all actives have a fitted effect of over 30% in size; also: potency is read from the fitted curve at half-maximal effect). An outline of the steps: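 CHO-K1 wt, 1000 cells/well, o/n 37C; cpds 15 conc, 3 h 37C, 0.76% DMSO; CellTiter-Glo, 30 min RT, luminescence.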
Assay [13] is described as follows: qHTS assay to identify small molecule antagonists of the estrogen related receptor (ERR) signaling pathway from Tox21 library (AID 1224848). Also: nearly all actives have a fitted effect of over 50% in size. Also: potency is read from the fitted curve at half-maximal effect. An outline of the steps: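 Reading was by luminescence 30 min after ONE-Glo addition. Before that, ERR cells at 2,000 per well had rested 6 h at 37 C/5% CO2 and then received pin-tooled compounds in DMSO for 18 h at 37 C.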

Assay [14] in a line: qHTS assay to identify small molecule agonists of the estrogen related receptor (ERR) signaling pathway from Tox21 library (AID 1224849; calls by dose curve; also: nearly all actives have a fitted effect of over 15% in size). To be noted: ERR reporter cell line, ONE-Glo luciferase, 18 h. An outline of the steps: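 Six hours post-seeding at 37 C/5% CO2, ERR cells receive DMSO-solubilised compounds; after 18 h at 37 C, ONE-Glo reagent is applied and luminescence recorded.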

A short description of assay [15]: qHTS RealTime-Glo MT Cell Viability Assay in HepG2 cells - 24 hour (AID 1224867). Also: nearly all actives have a fitted effect of over 50% in size. In a few lines: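 Real-time, nonlytic viability: 600 HepG2 cells/well mixed with NanoLuc enzyme plus prosubstrate; 5 h settle, compound (DMSO) added by pintool; luminescence monitored over 40 h at 37 C.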
Assay [16] in a line: qHTS RealTime-Glo MT Cell Viability Assay in HEK293 cells - 32 hour (AID 1224868). Also: nearly all actives have a fitted effect of over 50% in size. Also: potency is read from the fitted curve at half-maximal effect. In a few lines:
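Cells + reagent dispensed (600 cells/well, HEK293) → 5 h at 37 C/5% CO2 → 23 nL compound in DMSO pinned → 40 h at 37 C → luminescence read at 0, 8, 16, 24, 32, 40 h.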

A short description of assay [17]: A CellTox Green Cytotoxicity Assay to monitor cytotoxicity in HEK293 cells - 40 hour (AID 1224871). Also: nearly all actives have a fitted effect of over 45% in size. Also: potency is read from the fitted curve at half-maximal effect. An outline of the steps:
(§1)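 Seeding of HEK293 cells together with cytotoxicity dye preceded a 5 h incubation at 37 C/5% CO2. Test compounds in DMSO were then added and fluorescence monitored across 40 h.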

A short description of assay [18]: qHTS assay to identify small molecule agonists of H2AX (AID 1224845; active = well fitted activation curve with a large enough effect in the signal ratio in the repeat runs, not every such curve was filed as active; the % refers to the signal ratio). An outline of the steps: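 Phospho-H2AX Ser139 measured by HTRF (ex 320 nm; em 665 and 620 nm) after 24 hr antibody incubation. Compounds, 15 concentrations, 0.76% DMSO, were applied to CHO-K1 cells for 3hr at 37C before lysis.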
A short description of assay [19]: A CellTox Green Cytotoxicity Assay to monitor cytotoxicity in HEK293 cells - 0 hour (AID 1224869). Also: nearly all actives have a fitted effect of over 50% in size. An outline of the steps:
as §1

Assay [20] can be described thus: qHTS RealTime-Glo MT Cell Viability Assay in HepG2 cells - 40 hour (AID 1224870). Also: nearly all actives have a fitted effect of over 50% in size. An outline of the steps: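 Real-time viability: cells seeded at 600 per well together with NanoLuc and cell-permeant prosubstrate, compounds added after 5 h incubation. Luminescence tracked at 0, 8, 16, 24, 32 and 40 h of exposure.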

“And” between values parts separate entries of the source, which are not always exact repeats. Equal entries are not always repeated. Records with an inconclusive call do not appear. Some structures have more than one record in an assay (separate samples or runs), and their calls can disagree. The source made the active and inactive calls. Unless noted, calls follow the shape of the dose curve; as a rule, active = well fitted curve in the direction sought with a large enough effect in the repeat runs; inconclusive = weak or mixed curves; inactive = no such curve, though single readings can be large; an effect the other way counts as inactive or inconclusive.
% is scaled to controls: 0 for no effect and ±100 for the full control effect.

Thyrotropin receptor (Homo sapiens), sequence (P16473 whole entry, looked up): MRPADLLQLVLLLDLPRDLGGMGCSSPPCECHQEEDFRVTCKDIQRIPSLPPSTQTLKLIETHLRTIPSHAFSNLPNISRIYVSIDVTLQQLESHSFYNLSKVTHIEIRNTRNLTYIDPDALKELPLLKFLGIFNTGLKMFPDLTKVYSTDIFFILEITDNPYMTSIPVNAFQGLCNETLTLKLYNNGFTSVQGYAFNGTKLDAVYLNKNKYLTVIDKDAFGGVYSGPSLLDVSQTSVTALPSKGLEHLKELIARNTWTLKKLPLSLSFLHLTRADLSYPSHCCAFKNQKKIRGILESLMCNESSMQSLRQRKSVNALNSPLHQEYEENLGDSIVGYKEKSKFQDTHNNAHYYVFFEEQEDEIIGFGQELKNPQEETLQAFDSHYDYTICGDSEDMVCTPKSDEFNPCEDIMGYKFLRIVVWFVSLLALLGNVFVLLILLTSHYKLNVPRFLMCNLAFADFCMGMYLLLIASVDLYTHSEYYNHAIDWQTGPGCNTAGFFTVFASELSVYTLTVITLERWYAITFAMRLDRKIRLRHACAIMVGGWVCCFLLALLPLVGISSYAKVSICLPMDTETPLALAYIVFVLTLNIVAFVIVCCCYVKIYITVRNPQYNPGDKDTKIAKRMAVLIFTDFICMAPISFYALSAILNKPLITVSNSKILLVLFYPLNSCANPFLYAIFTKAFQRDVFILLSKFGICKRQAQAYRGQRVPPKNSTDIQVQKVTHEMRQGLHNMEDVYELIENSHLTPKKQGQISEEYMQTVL
Luciferin 4-monooxygenase (Photinus pyralis), sequence (P08659 whole entry, looked up): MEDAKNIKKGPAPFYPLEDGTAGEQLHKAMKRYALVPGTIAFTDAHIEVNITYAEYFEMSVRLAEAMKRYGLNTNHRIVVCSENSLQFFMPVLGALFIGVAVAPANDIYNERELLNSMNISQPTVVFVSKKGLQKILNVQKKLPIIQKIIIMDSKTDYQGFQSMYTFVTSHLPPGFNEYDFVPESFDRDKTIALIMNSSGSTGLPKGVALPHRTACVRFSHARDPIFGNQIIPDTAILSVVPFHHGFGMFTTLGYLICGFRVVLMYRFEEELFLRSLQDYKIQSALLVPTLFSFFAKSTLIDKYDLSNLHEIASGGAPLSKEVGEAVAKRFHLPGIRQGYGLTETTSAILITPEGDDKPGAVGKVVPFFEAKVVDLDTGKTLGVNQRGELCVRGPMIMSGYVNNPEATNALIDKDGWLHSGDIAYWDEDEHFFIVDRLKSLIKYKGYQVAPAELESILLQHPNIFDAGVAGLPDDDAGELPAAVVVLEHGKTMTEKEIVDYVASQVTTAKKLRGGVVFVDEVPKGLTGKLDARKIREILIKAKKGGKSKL

Regarding `O=C(COc1ccc(Cl)cc1)N1CCN(Cc2ccc3c(c2)OCO3)CC1`, the Potency result in assay [1], in [2], in [3], in [4], in [5] and in [6] was “inactive” each time. Moreover, the Potency result in [8], in assay [9], in [10], in assay [11], in assay [15] and in assay [17] was “inactive” each time. Further, the Potency in assay [7] is 43.3 µM (active); in [12], 101 µM (active) and inactive; in assay [13], 27.3 µM (active) and 18.8 µM (active); in assay [16], 43.6 µM (active). For the same molecule, the activity change, positive = activation in assay [14] (at 42.5 µM (top of the series)) is -37.2% (inactive); in [14] (at 92.4 µM (top of the series)) it was -59.3% (inactive).

On to `Cc1ccc2c(n1)Oc1ccc(C(C)C(=O)OCC(=O)N(C)C)cc1C2` (stereo unspecified), for which the Potency in assay [1] was 17.4 µM (active) and 15.5 µM (active); in [5], 11.9 µM (active). The Potency result in assay [2], in assay [3], in assay [4], in [6], in assay [7] and in assay [8] was “inactive” in each case. The Potency result in assay [9], in assay [10], in [11], in [12], in assay [13] and in assay [15] was “inactive” each time. For the same molecule, the Potency result in assay [16] and in assay [17] was “inactive” throughout. Also, in [14] (at 42.5 µM (top of the series)), the activity change, positive = activation is 24.3% (active) and 6.58% (inactive).

Consider `CCCCOCCOCCOCCO`, for which the Potency entry in assay [1], in assay [2], in assay [3], in assay [4], in assay [5] and in [6] was “inactive” in each case. The Potency entry in assay [7], in assay [8], in assay [9], in [10], in assay [11] and in assay [13] was “inactive” each time. The Potency result in assay [15], in assay [16], in assay [19], in [20] and in assay [17] was “inactive” throughout. The molecule was called inactive in [18]. In addition, the activity change, positive = activation in assay [14] (at 42.5 µM (top of the series)) was 2.27% (inactive); in assay [14] (at 92.4 µM (top of the series)) it was -1.73% (inactive).

For the molecule `Clc1nc(Cl)c(Cl)c(Cl)c1Cl`, the Potency result in [1], in assay [2], in assay [3], in assay [4], in [5] and in assay [6] was “inactive” in each case. For the same molecule, the Potency result in [7], in [8], in assay [9], in assay [10], in assay [11] and in assay [12] was “inactive” each time. The Potency entry in assay [13], in assay [15], in assay [16] and in assay [20] was “inactive” throughout. The molecule was called inactive in assay [18]. The activity change, positive = activation in [14] (at 92.4 µM (top of the series)) is 4.58% (inactive) and 5.62% (inactive). For the same molecule, in assay [17], the Potency is 43.9 µM (active) and inactive.

Regarding `c1cc(-c2ccncc2)ccn1`, the Potency result in assay [1], in [2], in [3], in [4], in [5] and in [6] was “inactive” throughout. Further, the Potency entry in [9], in assay [10], in assay [11], in assay [12], in assay [15] and in assay [16] was “inactive” each time. The Potency result in assay [19] is “inactive”. In assay [18], the molecule was called inactive.

As to `CC(C)Oc1ccc2c(=O)c(-c3ccccc3)coc2c1`, the Potency in assay [1] was 1.38 µM (active) and 1.55 µM (active); in assay [5] it was 1.5 µM (active) and 2.11 µM (active); in assay [8] it was 2.66 µM (active) and 2.98 µM (active). The Potency entry in [2], in assay [3], in assay [4], in [6], in assay [7] and in assay [9] was “inactive” in each case. In addition, the Potency result in [10], in assay [11], in assay [12], in assay [13], in assay [15] and in assay [20] was “inactive” each time. Besides, in assay [17], the Potency entry was “inactive”. In addition, the call in assay [18] was inactive. Further, in [14] (at 42.5 µM (top of the series)), the activity change, positive = activation was 38.2% (active) and 33.2% (active).
